Bioassay records (PubChem)
IL-1B inflam inh: inflammasome signaling inhibition, IL-1 beta readout; AID 743279; THP-1 LPS/ATP IL-1B secretion, AlphaLISA, 16 h; stronger effect = lower value; activity change, % at 57.5 µM; actives 4.7% (n = 360,000); in the data active = activity change below about -50%; inconclusive = mostly about -30% to -49%
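Secreted IL-1B measured by AlphaLISA bead assay after 16 h compound exposure of THP-1 cells; compounds (final up to 57.5 uM) added 1 h before LPS (250 ng/mL) and ATP (1.25 mM) stimulation; lower signal means less secretion.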
D3 ag: activates the human D3 dopamine receptor | D3R DiscoveRx beta-arrestin cells, luminescence, 90 min | max activation, % | actives 0.58% (n = 410,000) | AID 652048; in the data active = max activation above about 30%
Target sequence (P35462 whole entry, looked up): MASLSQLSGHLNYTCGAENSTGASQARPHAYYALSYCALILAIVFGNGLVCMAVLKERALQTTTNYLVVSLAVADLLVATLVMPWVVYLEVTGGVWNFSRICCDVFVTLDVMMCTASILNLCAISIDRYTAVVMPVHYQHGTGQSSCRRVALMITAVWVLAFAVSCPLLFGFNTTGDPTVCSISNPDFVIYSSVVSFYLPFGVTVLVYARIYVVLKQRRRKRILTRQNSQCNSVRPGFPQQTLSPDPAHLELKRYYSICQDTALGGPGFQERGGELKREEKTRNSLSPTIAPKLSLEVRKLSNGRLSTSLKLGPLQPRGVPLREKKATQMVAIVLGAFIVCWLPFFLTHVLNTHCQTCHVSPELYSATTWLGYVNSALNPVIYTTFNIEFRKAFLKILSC
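Agonist-mode cell screen: cells plated at 1500/well and incubated overnight at 37 °C, then exposed to library compounds for 90 min at 37 °C. Detection reagent was added for 30–60 min at room temperature, and luminescence was read.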
DRD3 antagonist: antagonists of human D3 dopamine receptor; P35462; max response, negative = inhibition, %; AID 652054; actives 2.5% (n = 360,000); D3R cells, DiscoveRx beta-arrestin luminescence, antagonist mode; stronger effect = lower value; in the data active = max response below about -50%; inconclusive = no clear call, values can overlap the other calls
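Cells plated overnight at 1500 cells/well, then exposed to library compounds with dopamine controls for 90 minutes at 37 degrees C. DiscoveRx reagent added for 30–60 minutes at room temperature; luminescence read, quantitative HTS format.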
DT40 TDP1 CPT: growth inhibition of DT40 Tdp1-/-;hTDP1 cells with camptothecin (screen for TDP1 inhibitors); actives 12% (n = 420,000); chicken DT40 Tdp1-/-;hTDP1 cells + 20 nM CPT, ATP luminescence, 48 h; Potency, µM (series often up to 46.2 µM), most hits filed as inhibitors; note: nearly all actives have a fitted effect of over 55% in size
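Chicken DT40 Tdp1-/- cells complemented with human TDP1, 400 cells/well, exposed to compounds plus 20 nM camptothecin for at least 48 h at 37 C; viability read as ATP content by CellTiter-Glo luminescence.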
TDP1 cell noCPT: qHTS for Inhibitors of human tyrosyl-DNA phosphodiesterase 1 (TDP1): qHTS in cells in absence of CPT. Potency, µM (doses to about 46.2 µM), usual class: inhibitors. DT40 Tdp1-/- hTDP1 cells, no CPT, ATP luminescence, 48 h. actives 15% (n = 420,000); note: nearly all actives have a fitted effect of over 55% in size
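Compound effects on proliferation are scored in DT40 Tdp1-/-;hTDP1 cells in the absence of CPT. ATP levels (CellTiter-Glo luminescence) are recorded after a ≥48 hr, 37 °C incubation.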
ClpP mod: qHTS Assay for Activators of ClpP; ATP-dependent Clp protease proteolytic subunit (Bacillus subtilis (strain 168)), P80244; purified B. subtilis ClpP, FRET peptide cleavage, 20 min; Potency, µM (titrated, usually from 57.5 µM); actives 1.9% (n = 340,000); active = well fitted falling curve with a large enough effect; inconclusive = small, poorly fitted or top-dose-only effect; inactive = no such curve, though single readings can be large or run the other way; note: the source files actives as falling curves though it sought activators and does not explain the sign; nearly all actives have a fitted effect of over 65% in size
Target sequence (P80244 whole entry, looked up): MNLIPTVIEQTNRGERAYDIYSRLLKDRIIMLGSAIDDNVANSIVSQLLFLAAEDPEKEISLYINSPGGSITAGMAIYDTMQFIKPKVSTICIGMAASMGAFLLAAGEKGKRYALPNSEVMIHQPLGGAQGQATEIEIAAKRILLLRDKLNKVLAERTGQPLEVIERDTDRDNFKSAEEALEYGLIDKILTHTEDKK
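Buffer: 100 mM Tris/HCl pH8, 100 mM KCl, 0.05% low protease BSA, 2.5% glycerol, 0.01% Tween-20. ClpP 10 microg/mL final; 20 min RT; delta FRET normalized to ADEP and DMSO controls.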
Hits are given with their value; [ ] = another dose, or the depositor's remark. Most compounds without a hit are left out; they make up all but 21% or so of the library. Unless noted, calls come from the whole dose curve; as a rule, active = well fitted inhibition curve with a large enough effect; inconclusive = small, poorly fitted or top-dose-only effect; inactive = flat fitted curve, though single readings scatter.

Screening COC(=O)c1cc(NC(=O)c2cc(-c3ccc(C(F)(F)F)cc3)oc2C(F)(F)F)ccc1N1CCOCC1 returned IL-1B inflam inh inactive, D3 ag inactive, DRD3 antagonist inactive, DT40 TDP1 CPT inconclusive and TDP1 cell noCPT 21µM.
Screening Cc1ccc(/C=N/NC(=O)c2ccc(-c3ccccc3)cc2)o1 returned IL-1B inflam inh inactive, D3 ag inactive, DRD3 antagonist inactive, DT40 TDP1 CPT inactive and TDP1 cell noCPT inconclusive.
Screening CN(C)c1ccc(CNC(=O)C2CCN(S(=O)(=O)c3ccc4c(ccn4C)c3)CC2)cc1 returned D3 ag inactive, DT40 TDP1 CPT inconclusive, TDP1 cell noCPT inconclusive and ClpP mod inactive.
Screening Cc1ccc(NC(=O)COc2ncnc3ccccc23)cc1S(=O)(=O)N1CCOCC1 returned IL-1B inflam inh inactive, D3 ag inactive, DRD3 antagonist inactive, DT40 TDP1 CPT inactive, TDP1 cell noCPT inconclusive and ClpP mod inactive.
Screening CNS(=O)(=O)c1cccc(C(=O)NCC(C)(C)N2CCCCC2)c1 returned IL-1B inflam inh inactive, D3 ag inactive, DRD3 antagonist inactive, DT40 TDP1 CPT inactive and TDP1 cell noCPT inactive.
`C=CC(=O)Nc1sc2c(c1C(N)=O)CCCC2` gave IL-1B inflam inh -109, D3 ag inactive, DRD3 antagonist inactive, DT40 TDP1 CPT 15µM, TDP1 cell noCPT inconclusive and ClpP mod inactive.
For Cc1noc(-c2ccc(-c3noc(-c4cccc(Cl)c4)n3)cc2)n1 the results were D3 ag inactive, DT40 TDP1 CPT inactive, TDP1 cell noCPT inactive and ClpP mod inactive.
Screening O=C(CN(CC1CCCO1)C(=O)CNS(=O)(=O)c1ccc(F)cc1)NCc1ccc(F)cc1 (configuration not stated) returned IL-1B inflam inh inactive, D3 ag inactive, DRD3 antagonist inactive, DT40 TDP1 CPT inactive and TDP1 cell noCPT inactive.
CCOc1cc(N2CCOCC2)c(OCC)cc1NC(C)C(=O)N1CCC(C)CC1 (configuration not stated) was read as IL-1B inflam inh inactive, D3 ag inactive, DRD3 antagonist inactive, DT40 TDP1 CPT inconclusive, TDP1 cell noCPT 25.9µM and ClpP mod inactive.
`CCOc1cc(N2CCOCC2)c(OCC)cc1NC(=O)CC12CC3CC(CC(C3)C1)C2` gave IL-1B inflam inh inactive, D3 ag inactive, DRD3 antagonist inactive, DT40 TDP1 CPT 13µM, TDP1 cell noCPT 18.4µM and ClpP mod inactive.
`Cc1c(N)nc(C(CC(N)=O)NCC(N)C(N)=O)nc1C(=O)NC(C(=O)NC(C)C(O)C(C)C(=O)NC(C(=O)NCCc1nc(-c2nc(C(=O)NCCCN[C@@H](C)c3ccccc3)cs2)cs1)C(C)O)C(O[C@@H]1O[C@@H](CO)[C@@H](O)[C@H](O)[C@@H]1O[C@H]1O[C@H](CO)[C@@H](O)[C@H](OC(N)=O)[C@@H]1O)c1cnc[nH]1` (some centres not stated) gave D3 ag inactive, DT40 TDP1 CPT 1.19µM and TDP1 cell noCPT 1.68µM.
Oc1ccc(/C=N/NC(=S)Nc2cccnc2)c(O)c1O was read as IL-1B inflam inh inactive, D3 ag 36.8, DRD3 antagonist inactive, DT40 TDP1 CPT 9.2µM and TDP1 cell noCPT 14.6µM.
For Cn1nc(C(C)(C)C)cc1C(=O)N1CCCCC1c1cc(C(=O)NCc2ccccc2)no1 (configuration not stated) the results were IL-1B inflam inh inactive, D3 ag inactive, DRD3 antagonist inactive, DT40 TDP1 CPT 10µM, TDP1 cell noCPT 10µM and ClpP mod inactive.
Screening Fc1ccc(NC(=S)NC2CCN(Cc3ccccc3)CC2)cc1 returned IL-1B inflam inh inactive, D3 ag inactive, DRD3 antagonist -55, DT40 TDP1 CPT inconclusive, TDP1 cell noCPT inconclusive and ClpP mod inactive.
`COc1cccc(CNC(=O)c2ccc(-c3nc(CSc4ccccc4)c(C)o3)cc2)c1` gave D3 ag inactive, DT40 TDP1 CPT inactive, TDP1 cell noCPT inconclusive and ClpP mod inactive.
CCc1c(C)nc2ncnn2c1Nc1ccc(C)cc1 was read as IL-1B inflam inh inactive, D3 ag inactive, DRD3 antagonist inactive, DT40 TDP1 CPT inconclusive, TDP1 cell noCPT inconclusive and ClpP mod inactive.
`O=[N+]([O-])c1cc(-c2ccc(/C=N\n3cnnc3)o2)cc([N+](=O)[O-])c1` gave IL-1B inflam inh inactive, D3 ag inactive, DRD3 antagonist inactive, DT40 TDP1 CPT inactive, TDP1 cell noCPT inactive and ClpP mod inactive.
`CNc1ncnc2ccc(-c3cccc(OC)c3)cc12` gave DT40 TDP1 CPT 16µM and TDP1 cell noCPT 23µM.
O=C(N/N=C/c1ccc(N2CCCCC2)o1)c1ccccc1 was read as IL-1B inflam inh -96, D3 ag inactive, DRD3 antagonist inconclusive, DT40 TDP1 CPT 9.2µM, TDP1 cell noCPT 12µM and ClpP mod inactive.
Screening CCn1nc(C)cc1C(=O)N1CCC2(CC1)c1ccccc1[C@@H](NC(=O)c1cccnc1)[C@@H]2O returned DT40 TDP1 CPT inactive[9.04 µM] and TDP1 cell noCPT inactive.
Screening O=C(Nc1ccc(C2=NCCN2)cc1)c1ccc(C(=O)Nc2ccc(C3=NCCN3)cc2)c([N+](=O)[O-])c1 returned IL-1B inflam inh inactive, D3 ag inactive, DRD3 antagonist inactive, DT40 TDP1 CPT 6.5µM and TDP1 cell noCPT 6.5µM.
Nc1cc(=O)nc(SCC(=O)Nc2ccc(F)cc2)n1-c1cccc(Cl)c1 was read as D3 ag inactive, DT40 TDP1 CPT inactive, TDP1 cell noCPT inactive and ClpP mod inactive.
`NCC(=O)O` gave D3 ag inactive, DT40 TDP1 CPT inactive and TDP1 cell noCPT inactive.
For CC(C)(C)c1ccc(OCC(=O)NNC(=S)NC(=O)c2ccccc2[N+](=O)[O-])c(Br)c1 the results were IL-1B inflam inh inactive, D3 ag inactive, DRD3 antagonist inactive, DT40 TDP1 CPT 23µM, TDP1 cell noCPT 16µM and ClpP mod inactive.
COc1ccc(Cn2c(SCC(N)=O)nc3c(sc4ccccc43)c2=O)cc1 was read as D3 ag inactive, DT40 TDP1 CPT inconclusive, TDP1 cell noCPT inconclusive and ClpP mod inconclusive.
For Cc1ccc(Nc2c(-c3ccsc3)nc3cccc(C)n23)cc1 the results were D3 ag inactive, DT40 TDP1 CPT 16.4µM, TDP1 cell noCPT inconclusive and ClpP mod inactive.
`Cc1cc(-c2ccnc(-n3ncc(C(=O)NCC4CCCO4)c3C3CC3)n2)c(C)s1` (configuration not stated) gave DT40 TDP1 CPT inactive[9.04 µM] and TDP1 cell noCPT inconclusive.
